Where “and” joins values, the source holds several entries; their conditions need not be identical. Equal values may be shown once. Inconclusive results are not listed. Calls of active or inactive are those of the source. How the source made its calls, unless noted: active means hit-call score of the fitted dose curve at least 0.9, where 1 is the maximum; inconclusive means response in the unintended direction; inactive means score below 0.9.
Assays:
[1] = read-out: Thyroid Hormone Responsive (THRSP), THRSP (gene 7069); test: LTEA_HepaRG_THRSP: Life Technologies and Expression Analysis (LTEA) Assay for Thyroid Hormone Responsive (THRSP) using HepaRG (AID 2283536; active means hit-call score of the fitted dose curve at least 0.9, where 1 is the maximum; inactive means score below 0.9); conditions: mRNA level, 48 h; actives raise or lower the signal
How it was run: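 mRNA induction or loss relative to 0.5% DMSO vehicle was fitted bidirectionally across an eight-point curve whose highest exposure was 100 uM. Human HepaRG liver cells received chemicals in duplicate over 48 h before RNA extraction.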

[2] = read-out: Cellular tumor antigen p53 (Homo sapiens) (UniProt P04637); test: LTEA_HepaRG_TP53: Life Technologies and Expression Analysis (LTEA) Assay for Tumor Protein P53 (TP53) using HepaRG (AID 2283537; active means hit-call score of the fitted dose curve at least 0.9, where 1 is the maximum; inactive means score below 0.9); conditions: mRNA level, 48 h; actives raise or lower the signal
How it was run: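 Differentiated HepaRG cells in serum-free induction medium exposed 48 h in duplicate to 8 half-log concentrations, top 100 uM, 0.5% DMSO. TP53 mRNA by TaqMan qRT-PCR (Fluidigm), normalized to ACTB, GAPDH, POLR2A; fitted bidirectionally versus DMSO.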

[3] = read-out: UDP glucuronosyltransferase (UGT1A1), UGT1A1 (gene 54658); test: LTEA_HepaRG_UGT1A1: Life Technologies and Expression Analysis (LTEA) Assay for UDP glucuronosyltransferase (UGT1A1) using HepaRG (AID 2283538; active means hit-call score of the fitted dose curve at least 0.9, where 1 is the maximum; inactive means score below 0.9); conditions: mRNA level, 48 h; actives raise or lower the signal
How it was run: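 HepaRG cells, 0.5% DMSO vehicle, 48 h exposure in serum-free induction medium to 8-point half-log series topping at 100 uM, in duplicate. UGT1A1 mRNA by Fluidigm qRT-PCR, normalized to ACTB/GAPDH/POLR2A; bidirectional fit versus DMSO.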

[4] = read-out: UDP glucuronosyltransferase (UGT1A6), UGT1A6 (gene 54578); test: LTEA_HepaRG_UGT1A6: Life Technologies and Expression Analysis (LTEA) Assay for UDP glucuronosyltransferase (UGT1A6) using HepaRG (AID 2283539; active means hit-call score of the fitted dose curve at least 0.9, where 1 is the maximum; inactive means score below 0.9); conditions: mRNA level, 48 h; actives raise or lower the signal
How it was run: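 Expression was quantified by TaqMan qRT-PCR on Fluidigm arrays with ACTB/GAPDH/POLR2A normalization and bidirectional fitting against 0.5% DMSO. HepaRG cells (~100,000/well) were treated in duplicate for 48 h at eight half-log concentrations up to 100 uM in serum-free induction medium.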

[5] = read-out: X-box binding protein 1 (XBP1), XBP1 (gene 7494); test: LTEA_HepaRG_XBP1: Life Technologies and Expression Analysis (LTEA) Assay for X-box binding protein 1 (XBP1) using HepaRG (AID 2283540; active means hit-call score of the fitted dose curve at least 0.9, where 1 is the maximum; inactive means score below 0.9); conditions: mRNA level, 48 h; actives raise or lower the signal
How it was run: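 XBP1 transcript by qRT-PCR (housekeeping-normalized: ACTB, GAPDH, POLR2A) after 48 h chemical treatment of HepaRG cells, 8-point half-log series topping at 100 uM, vehicle 0.5% DMSO. Gain and loss of signal fitted relative to DMSO.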

[6] = LTEA_HepaRG_LDH_cytotoxicity: Cytotoxicity Assessment in the Life Technologies and Expression Analysis (LTEA) Assay (AID 2283563);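 on AC50: LDH activity released into spent culture medium as a marker of cell death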
How it was run: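 LDH release into culture medium read after 48 h chemical treatment of HepaRG cells. Duplicate wells, eight-point half-log series topping at 100 uM, 0.5% DMSO vehicle and baseline.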

[7] = TOX21_p53_BLA_p2_viability: Viability Assessment in the Tox21 HCT-116 p53 Agonism Beta-lactamase Assay, Phase 2 (AID 2283591);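 further: compound exposure lasted 16 h at 37 °C; actives lower the ATP signal meaning cytotoxicity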
How it was run: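 Cytotoxicity readout: CellTiter-Glo ATP luminescence, 30 min at room temperature, after the beta-lactamase read. Cells were HCT116 exposed 16 h at 37C to compounds pin-transferred at 217-fold dilution from DMSO stocks.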

[8] = molecular target: Cellular tumor antigen p53 (Homo sapiens) (UniProt P04637); test: TOX21_p53_BLA_p2_ratio: Tox21 HCT-116 p53 Agonism Beta-lactamase Assay, Ratio, Phase 2 (AID 2283592)
Chain of Cellular tumor antigen p53 (Homo sapiens) (P04637 whole entry, looked up): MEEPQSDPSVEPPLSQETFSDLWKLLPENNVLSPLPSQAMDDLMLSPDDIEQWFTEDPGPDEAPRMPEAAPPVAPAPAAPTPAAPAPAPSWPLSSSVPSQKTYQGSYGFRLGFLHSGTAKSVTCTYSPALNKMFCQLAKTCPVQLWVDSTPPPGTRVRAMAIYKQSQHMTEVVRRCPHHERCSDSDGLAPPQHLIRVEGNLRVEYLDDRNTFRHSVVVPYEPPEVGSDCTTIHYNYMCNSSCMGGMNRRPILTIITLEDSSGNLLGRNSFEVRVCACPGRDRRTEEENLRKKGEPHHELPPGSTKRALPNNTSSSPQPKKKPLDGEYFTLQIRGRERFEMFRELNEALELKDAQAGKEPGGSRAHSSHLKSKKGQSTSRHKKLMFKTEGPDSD
How it was run: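 Gain-of-signal p53 agonism was scored from the beta-lactamase FRET ratio (460/530 nm, 405 nm excitation) in HCT116 cells treated 16 h at 37C, 5% CO2, with DMSO serving as negative control and baseline.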

[9] = molecular target: Cellular tumor antigen p53 (Homo sapiens) (UniProt P04637); test: TOX21_p53_BLA_p3_ratio: Tox21 HCT-116 p53 Agonism Beta-lactamase Assay, Ratio, Phase 3 (AID 2283596)
How it was run: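 HCT116 p53-bla cells (4000/well) given compound in DMSO (217-fold dilution) after 5 h, incubated 16 h at 37C. CCF4-AM substrate 2 h at room temperature; 460/530 nm emission ratio, gain fitted against DMSO.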

[10] = TOX21_p53_BLA_p4_viability: Viability Assessment in the Tox21 HCT-116 p53 Agonism Beta-lactamase Assay, Phase 4 (AID 2283597);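 further: hits lower the luminescence signal meaning cytotoxicity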
How it was run: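 Following a 16 h exposure at 37C, the treated HCT116 wells were first read for the FRET ratio. They were then lysed with CellTiter-Glo, and ATP luminescence was recorded after 30 min at room temperature.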

[11] = molecular target: Cellular tumor antigen p53 (Homo sapiens) (UniProt P04637); test: TOX21_p53_BLA_p5_ratio: Tox21 HCT-116 p53 Agonism Beta-lactamase Assay, Ratio, Phase 5 (AID 2283599)
How it was run: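 Beta-lactamase reporter ratio (blue 460 nm over green 530 nm, 405 nm excitation) after 2 h CCF4-AM loading, in HCT-116 cells exposed 16 h at 37 C to compounds pinned at 217-fold dilution. Increases relative to DMSO baseline scored.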

[12] = TOX21_p53_BLA_p5_viability: Viability Assessment in the Tox21 HCT-116 p53 Agonism Beta-lactamase Assay, Phase 5 (AID 2283600)
How it was run: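 After the 460/530 nm beta-lactamase measurement, the wells received an ATP-detection luciferase reagent; signal was read 30 min later at RT. Compound treatment lasted 16 h on cells pre-incubated 5 h post-seeding.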

[13] = molecular target: Cellular tumor antigen p53 (Homo sapiens) (UniProt P04637); test: TOX21_p53_BLA_p4_ratio: Tox21 HCT-116 p53 Agonism Beta-lactamase Assay, Ratio, Phase 4 (AID 2283601)
How it was run: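 Signal is the blue/green (460nm/530nm) ratio of cleaved versus uncleaved CCF4-AM substrate, read after 2 h substrate loading. Cells were HCT116 carrying the p53-responsive beta-lactamase reporter, dosed 16 h at 37C, 5% CO2; CellTiter-Glo measured in parallel.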

[14] = Tanguay_ZF_120hpf_MORT_legacy: (Legacy) Oregon State University Tanguay Lab 120 Hour Post-fertilization zebrafish Assay for Mortality (AID 2283633);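 on AC50: fitted as increase in binary mortality versus DMSO negative control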
How it was run: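 Static waterborne exposure from 6 to 120 hpf at 28C of single dechorionated wild-type (5D) embryos per well, 0.64% DMSO final. Death recorded present/absent by brightfield at 24 and 120 hpf.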

[15] = Tanguay_ZF_120hpf_YSE_legacy: (Legacy) Oregon State University Tanguay Lab 120 Hour Post-fertilization zebrafish Assay for Yolk Sac Edema (AID 2283634);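 on AC50: actives raise the incidence of yolk sac edema above the DMSO baseline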
How it was run: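 Presence or absence of yolk sac edema was recorded at 120 hpf in surviving larvae. These were wild-type Tropical 5D embryos, chorion removed at 4 hpf, held in static exposure at 28C from 6 hpf with 0.64% DMSO vehicle.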

[16] = Tanguay_ZF_120hpf_AXIS_legacy: (Legacy) Oregon State University Tanguay Lab 120 Hour Post-fertilization zebrafish Assay for Body Axis Malformation (AID 2283635);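 on AC50: potency for an increased fraction of larvae scored with body axis malformation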
How it was run: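 Binary scoring of axis defects at 120 hpf under brightfield, fitted positive versus DMSO. Tropical 5D embryos, chorion removed by pronase at 4 hpf, were singly exposed in sealed, dark plates at 28C from 6 hpf; DMSO 0.64% final.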

[17] = Tanguay_ZF_120hpf_EYE_legacy: (Legacy) Oregon State University Tanguay Lab 120 Hour Post-fertilization zebrafish Assay for Eye Malformation (AID 2283636)
How it was run: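 Read-out is binary presence or absence of eye malformation, scored by brightfield microscopy at 120 hpf. Single larvae were exposed from 6 hpf in embryo medium containing 0.64% DMSO, with DMSO as baseline.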

[18] = Tanguay_ZF_120hpf_SNOU_legacy: (Legacy) Oregon State University Tanguay Lab 120 Hour Post-fertilization zebrafish Assay for Snout Malformation (AID 2283637)
How it was run: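 Snout malformation read as a yes/no call on brightfield images of 120 hpf larvae (Tropical 5D strain). Static exposure began at 6 hpf on dechorionated embryos in 0.64% DMSO, with gain of signal analysed versus DMSO controls.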

[19] = TOX21_p53_BLA_p3_viability: Viability Assessment in the Tox21 HCT-116 p53 Agonism Beta-lactamase Assay, Phase 3 (AID 2283593);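 further: cells exposed to compound for 16 h before reading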
How it was run: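 Cellular ATP was quantified by CellTiter-Glo luminescence, read after 30 min at room temperature. Beforehand, HCT116 cells (4000/well) received compound 5 h post-seeding, 217-fold diluted from DMSO, then incubated 16 h at 37C.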

[20] = ATG_XTT_Cytotoxicity: Cytotoxicity Assessment in the Attagene TRANS-FACTORIAL HepG2 Assay (AID 2283584)
How it was run: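 Viability endpoint from XTT after 24 h chemical exposure of reporter-transfected human HepG2 liver cells; signal loss fitted relative to DMSO negative control.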

Measured: AC50

CN(C)[C@@H]1C(=O)C(C(N)=O)=C(O)[C@@]2(O)C(=O)C3=C(O)c4c(O)cccc4[C@@](C)(O)[C@H]3C[C@@H]12
not listed: [19] | [20]
inactive: all other assays above

CC(C)(O)c1cnn2c(-c3ccc(F)c(-c4c(F)cccc4C#N)c3)cnc2n1
active: [3] 0.268 µM
not listed: [9] | [11] | [12] | [20]
inactive: all other assays above

CN(C)c1ccc(C(=O)c2ccc(N(C)C)cc2)cc1
inactive: [1] | [2] | [4] | [5] | [6] | [7] | [10] | [12]
active: [3] 13.2 µM | [8] 748 nM and 1.29 µM | [9] 826 nM and 1.65 µM | [11] 690 nM and 351 nM | [13] 907 nM and 463 nM | [14] 9.64 µM | [15] 25.4 µM | [16] 25.2 µM | [17] 8.23 µM | [18] 27.7 µM

CCC12COCN1COC2
not listed: [19] | [20]
inactive: all other assays above

[Cl-].[Cl-].[Hg+2]
inactive: [2] | [3] | [4] | [5]
active: [1] 21.8 µM | [7] 34.8 µM and 7.78 µM and 16.4 µM | [10] 32.1 µM and 9.76 µM and 12 µM | [12] 85.2 µM and 19 µM and 18.5 µM | [14] 2.7 µM | [15] 4.25 µM | [16] 3.84 µM | [17] 1.05 µM | [18] 3.82 µM

O=[N+]([O-])c1ccc(Oc2ccc(Cl)cc2Cl)cc1
active: [6] 73.8 µM
not listed: [3] | [18] | [19]
inactive: all other assays above

c1ccc2c(c1)-c1cccc3cccc-2c13
active: [3] 16.1 µM
not listed: [6] | [12] | [17] | [18] | [19] | [20]
inactive: all other assays above

CC(C)N(Cc1ccccc1)C(=O)C(C)(C)C
active: [3] 6.96 µM
not listed: [5] | [7] | [8] | [10] | [12] | [19] | [20]
inactive: all other assays above

Cc1ccc(N)cc1
not listed: [7] | [16] | [19] | [20]
inactive: all other assays above

CCCSC(=O)N(CCC)CCC
not listed: [7] | [8] | [13] | [19] | [20]
inactive: all other assays above

CO[C@@H]1[C@H](OC(=O)NC(=O)CCl)CC[C@]2(CO2)[C@H]1[C@@]1(C)O[C@@H]1CC=C(C)C
active: [15] 0.0035 µM | [18] 0.239 µM
not listed: [7] | [8] | [12] | [13] | [19] | [20]
inactive: all other assays above

Clc1ccccc1Cl
inactive: [1] | [3] | [4] | [5] | [6] | [14] | [15] | [16] | [17] | [18]

N#CC(Br)(Br)C(N)=O
active: [10] 70.2 µM
not listed: [7] | [11] | [19] | [20]
inactive: all other assays above

C[C@]12C=CC3=C4CCC(=O)C=C4CC[C@H]3[C@@H]1CC[C@@H]2O
active: [1] 15.7 µM | [3] 1.01 µM | [5] 72.4 µM | [15] 48.8 µM | [17] 27.1 µM | [18] 43.3 µM
inactive: [4] | [6] | [20] | [14]

O=C1CCCO1
active: [2] 50 µM | [4] 50 µM
not listed: [7] | [19] | [20]
inactive: all other assays above

Reference: PubChem BioAssay (EPA / NIEHS)
